From the supplement of paper PMC12808144
Values without a mark were called inactive.

Tests used:
NHEM-hTERT = assay: cell viability relative to DMSO control (fraction of DMSO control); higher = less cytotoxic, active = 0.5 or less; details: 1 µM; 120 h
Outline: (§1)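 Three cell types were screened against 315 approved anti-cancer drugs from TargetMol, acoustically pre-spotted in 384-well plates at 1 µM in duplicate over 120 h: NHEM-hTERT immortalized melanocytes (2500/well), patient-derived Mel-DCC-11 and its resistant subline Mel-DCC-11-R (both 1500/well), all in 40 µl per well. The subline was tested alone and with 8 µM of its selecting drug. Viability, measured by luminescence, was normalised to vehicle controls and averaged across duplicates, with ATPlite 1step as the readout.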

Mel-DCC-11-R = assay: cell viability relative to DMSO control (fraction of DMSO control); higher = less cytotoxic, active = 0.8 or less; details: 1 µM, 120 h
Outline: as §1

| Structure (SMILES) | cell viability (NHEM-hTERT) | cell viability (Mel-DCC-11-R; vemurafenib co-treatment 0 µM) | cell viability (Mel-DCC-11-R; vemurafenib co-treatment 8 µM) |
| --- | --- | --- | --- |
| COc1cc2nccc(Oc3ccc(NC(=O)Nc4cc(C)on4)c(Cl)c3)c2cc1OC [Tivozanib] | 1.09 | 1.08 | 1.08 |
| CC1=C(CC(=O)O)c2cc(F)ccc2/C1=C\c1ccc(S(C)=O)cc1 (stereo not drawn) [Sulindac] | 0.963 | 0.986 | 1.03 |
| CO[C@H]1C[C@@H]2CC[C@@H](C)[C@@](O)(O2)C(=O)C(=O)N2CCCC[C@H]2C(=O)O[C@H]([C@H](C)C[C@@H]2CC[C@@H](OC(=O)C(C)(CO)CO)[C@H](OC)C2)CC(=O)[C@H](C)/C=C(\C)[C@@H](O)[C@@H](OC)C(=O)[C@H](C)C[C@H](C)/C=C/C=C/C=C/1C [Temsirolimus] | 0.758 | 1.53 | 0.786 (active) |
| CCc1c2c(nc3ccc(OC(=O)N4CCC(N5CCCCC5)CC4)cc13)-c1cc3c(c(=O)n1C2)COC(=O)[C@]3(O)CC [Irinotecan] | 0.894 | 0.98 | 0.694 (active) |
| CC(C)C[C@H](NC(=O)[C@H](CCc1ccccc1)NC(=O)CN1CCOCC1)C(=O)N[C@@H](Cc1ccccc1)C(=O)N[C@@H](CC(C)C)C(=O)[C@@]1(C)CO1 [Carfilzomib] | 0.0167 (active) | 0.0186 (active) | 0.018 (active) |
| COc1cc2ncnc(Nc3ccc(F)c(Cl)c3)c2cc1NC(=O)/C=C/CN1CCCCC1 [Dacomitinib] | 1.03 | 1.07 | 0.911 |
